# In PubChem BioAssay (EPA / NIEHS):
# Records with an inconclusive call do not appear. Active and inactive are the calls of the source. How the source made its calls, unless noted: active means hit-call score of the fitted dose curve at least 0.9, where 1 is the maximum; inactive means score below 0.9.
# Assays:
# [1] = CCTE_Shafer_MEA_acute_firing_rate_mean: CCTE's Neural Acute Assay for Mean Firing Rate, Shafer Lab (AID 2284009);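 further: analyzed for loss of signal so actives lower firing rate relative to DMSO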
# In short: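 Rat primary cortical neurons on 48-well MEA plates, dosed at 0.03-40 uM on DIV 13 or 15; 40 min spontaneous activity recorded at 37 C before and after compound. Spike rate per electrode averaged per well, expressed as percent change from baseline.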
# [2] = CCTE_Shafer_MEA_acute_burst_number: CCTE's Neural Acute Assay for Single-Electrode Bursts, Shafer Lab (AID 2284013)
# In short: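 Primary rat cortical neurons on 16-electrode MEA wells, treated on DIV 13 or 15 with compound at 0.03-40 uM. Single-electrode burst count from 40-min recordings at 37 C before and after exposure; percent change from baseline per well, DMSO negative control.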
# [3] = CCTE_Shafer_MEA_acute_burst_duration_mean: CCTE's Neural Acute Assay for Mean Burst Duration, Shafer Lab (AID 2284014);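 further: hits are decreases in mean burst duration relative to DMSO controls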
# In short: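 Rat primary cortical neurons on 48-well MEA, treated at DIV 13 or 15 with 0.03-40 uM in at least 3 wells. Value is percent change in mean burst duration, comparing 40 min recordings at 37 C before and during exposure.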
# [4] = CCTE_Shafer_MEA_acute_per_burst_spike_number_mean: CCTE's Neural Acute Assay for Average Number of Spikes Per Burst, Shafer Lab (AID 2284015);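 further: hits are decreases in mean spikes per burst versus baseline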
# In short: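 Percent change in mean spikes per single-electrode burst is compared between a 40 min baseline and a 40 min recording with compound (0.03-40 uM). Cultures were rat cortical neurons on MEA plates at DIV 13 or 15, recorded at 37 C, with DMSO as the negative control.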
# [5] = CCTE_Shafer_MEA_acute_interburst_interval_mean: CCTE's Neural Acute Assay for Mean Interburst Interval, Shafer Lab (AID 2284016);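 further: percent change of mean interburst interval versus each well's own pre-dose baseline; curves fitted for decrease in interburst interval relative to DMSO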
# In short: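 Percent change in mean single-electrode interburst interval was calculated per well from 40 min recordings before and after compound (0.03-40 uM). Recordings were made at 37 C on rat cortical cultures at DIV 13 or 15, with spikes detected at 8x rms threshold.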
# [6] = CCTE_Shafer_MEA_acute_burst_percentage_mean: CCTE's Neural Acute Assay for Percentage of Spikes in a Burst, Shafer Lab (AID 2284017);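 further: curve fitted for loss of signal so potency reflects decreased burst percentage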
# In short: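 Well-level mean burst percentage from a 40-min recording after compound (0.03-40 uM) expressed as percent change from a 40-min baseline at 37C. Cultures: primary rat cortical neurons on MEA, dosed on DIV 13 or 15; fitted downward relative to DMSO.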
# [7] = CCTE_Shafer_MEA_acute_per_network_burst_spike_number_std: CCTE's Neural Acute Assay for Standard Deviation of Number of Spikes in a Network Burst, Shafer Lab (AID 2284020);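 further: fitted for decrease in spike-number SD versus DMSO so actives lower it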
# In short: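 Rat primary cortical neurons on 48-well MEA (16 electrodes/well), treated DIV 13 or 15 at 0.03-40 uM, ≥3 wells per compound. 40 min recordings at 37 C before and after dosing; value is percent change in network-burst spike-number SD, negative direction vs DMSO.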
# [8] = CCTE_Shafer_MEA_acute_per_network_burst_electrodes_number_mean: CCTE's Neural Acute Assay for Mean Number of Electrodes in a Network Burst, Shafer Lab (AID 2284021);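 further: curves fitted for decreases only so hits reduce electrodes per burst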
# In short: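 Rat primary cortical neurons on 48-well MEAs, DIV 13 or 15, were treated at 0.03-40 uM. Spikes were detected at 8x rms noise and recorded at 37 C. The mean electrodes per network burst in a 40 min exposure recording was expressed as percent change from a 40 min baseline.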
# [9] = CCTE_Shafer_MEA_acute_network_burst_percentage: CCTE's Neural Acute Assay for Percentage of Network Bursts, Shafer Lab (AID 2284022);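 further: curves fitted for loss so actives lower network burst percentage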
# In short: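 Rat primary cortical neuron networks on 48-well MEA plates, DIV 13 or 15, treated acutely with compound (0.03-40 uM, at least three wells). Percent of spikes within network bursts compared between 40-min recordings before and during exposure at 37 C, expressed as percent change.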
# [10] = CCTE_Shafer_MEA_acute_cross_correlation_HWHM: CCTE's Neural Acute Assay for Cross Correlation at Half Width at Half Maximum, Shafer Lab (AID 2284026);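 further: percent change per well from pre-dose baseline in spike cross-correlogram half width; hits are a decrease in cross-correlogram half width relative to DMSO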
# In short: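 Rat primary cortical neurons on 48-well MEA plates; 40-min baseline and 40-min post-exposure recordings at 37 C on DIV 13 or 15, compounds 0.03-40 uM. Spikes detected at 8x rms noise; percent change in cross-correlogram HWHM per well vs baseline.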
# [11] = CCTE_Shafer_MEA_acute_AB: CCTE's Alamar Blue Assay for Cytotoxicity in the Neural Acute Assay, Shafer Lab (AID 2284069; active means hit-call score of the fitted dose curve at least 0.9, where 1 is the maximum;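 further: active compounds lower the viability signal compared with DMSO wells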)
# In short: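 Resazurin reduction (CellTiter Blue, 1:6 in fresh medium) read at ex 544/em 590 nm marks viability loss relative to DMSO. Cells: primary rat cortical neuron networks on microelectrode arrays, treated after baseline recording at 13 or 15 days in vitro.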
# [12] = CCTE_Shafer_MEA_acute_LDH: CCTE's Lactate Dehydrogenase Assay for Cytotoxicity in the Neural Acute Assay, Shafer Lab (AID 2284086; active means hit-call score of the fitted dose curve at least 0.9, where 1 is the maximum;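 further: active means LDH release rises above DMSO vehicle level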)
# In short: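 Released lactate dehydrogenase, read at 490 nm, indicated cytotoxicity after acute 40-min compound treatment of rat cortical neuron networks grown on 48-well MEA plates.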
# [13] = read-out: Monokine induced gamma interferon (MIG), CXCL9 (gene 4283); test: BSK_KF3CT_MIG: BioMAP Diversity Plus: KF3CT Assay for Monokine induced gamma interferon (MIG) Biomarker Activity (AID 2284248); details: primary human keratinocytes with fibroblasts
# In short: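 Human keratinocyte–foreskin fibroblast co-culture; MIG measured by ELISA 24 h after chemical dosing, fitted upward versus DMSO. Cytotoxicity was assessed in parallel cultures by SRB total-protein staining read at 560 nm.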
# [14] = read-out: Collagen I, COL1A1 (gene 1277); test: BSK_hDFCGF_CollagenI: BioMAP Diversity Plus: hDFCGF Assay for Collagen I Biomarker Activity (AID 2284250); details: primary human foreskin fibroblasts
# In short: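 Cells were primary human foreskin fibroblasts treated for 24 h. Collagen I levels were then determined by ELISA and compared against DMSO controls.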
# [15] = read-out: Interferon-inducible T-cell alpha chemoattractant (ITAC), CXCL11 (gene 6373); test: BSK_hDFCGF_ITAC: BioMAP Diversity Plus: hDFCGF Assay for Interferon-inducible T-cell alpha chemoattractant (ITAC) Biomarker Activity (AID 2284251); details: primary human foreskin fibroblasts
# In short: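 Primary human foreskin fibroblasts (hDFCGF system) treated for 24 h; I-TAC quantified by ELISA. Gain-direction fitting versus DMSO; parallel SRB staining of total protein flagged overt cytotoxicity.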
# [16] = read-out: Plasminogen activator inhibitor-1 (PAI1), SERPINE1 (gene 5054); test: BSK_KF3CT_PAI1: BioMAP Diversity Plus: KF3CT Assay for Plasminogen activator inhibitor-1 (PAI1) Biomarker Activity (AID 2284252); details: primary human keratinocytes with fibroblasts
# In short: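 Signal is PAI-1 detected by ELISA in a human skin-derived keratinocyte/fibroblast co-culture, 24 h after dosing; DMSO served as negative control and baseline.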
# [17] = read-out: Interleukin-8 (IL8), CXCL8 (gene 3576); test: BSK_KF3CT_IL8: BioMAP Diversity Plus: KF3CT Assay for Interleukin-8 (IL8) Biomarker Activity (AID 2284254); details: primary human keratinocytes with fibroblasts
# In short: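 Human keratinocyte/foreskin fibroblast co-culture dosed 24 h; IL-8 measured by ELISA relative to DMSO. Parallel cultures stained with SRB for total protein to flag cytotoxicity.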
# [18] = read-out: Intercellular Adhesion Molecule 1 (ICAM1), ICAM1 (gene 3383); test: BSK_BE3C_ICAM1: BioMAP Diversity Plus: BE3C Assay for Intercellular Adhesion Molecule 1 (ICAM1) Biomarker Activity (AID 2284278); details: primary human bronchial epithelial cells;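 further: cell-surface ICAM-1 protein level quantified by ELISA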
# In short: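 Measured by ELISA: ICAM-1 expressed by primary human bronchial epithelial cells 24 h after compound treatment, with upward-direction fitting versus DMSO vehicle.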
# [19] = read-out: Interferon-inducible T-cell alpha chemoattractant (ITAC), CXCL11 (gene 6373); test: BSK_BE3C_ITAC: BioMAP Diversity Plus: BE3C Assay for Interferon-inducible T-cell alpha chemoattractant (ITAC) Biomarker Activity (AID 2284279); details: primary human bronchial epithelial cells
# In short: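 ELISA read-out of I-TAC after 24 h chemical dosing of human lung primary bronchial epithelial cells; gain-of-signal fit vs DMSO baseline. Parallel SRB total-protein staining (0.1% SRB, 10% TCA fixation, 560 nm) assessed cytotoxicity.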
# [20] = read-out: Interleukin-8 (IL8), CXCL8 (gene 3576); test: BSK_BE3C_IL8: BioMAP Diversity Plus: BE3C Assay for Interleukin-8 (IL8) Biomarker Activity (AID 2284280); details: primary human bronchial epithelial cells
# In short: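 Primary human bronchial epithelial cells (BE3C system) exposed 24 h; IL-8 measured by ELISA and fitted in positive direction versus DMSO. Overt cytotoxicity assessed by SRB total-protein staining in parallel cultures.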
# [21] = read-out: Epidermal growth factor receptor (EGFR), EGFR (gene 1956); test: BSK_BE3C_EGFR: BioMAP Diversity Plus: BE3C Assay for Epidermal growth factor receptor (EGFR) Biomarker Activity (AID 2284281); details: primary human bronchial epithelial cells
# In short: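 Human primary bronchial epithelial cells (BE3C system) dosed with chemicals; EGFR measured by ELISA at 24 h, fitted in the positive direction relative to DMSO. Cytotoxicity tracked in parallel cultures by SRB total-protein staining.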
# KRT18 (gene 3875) = test: BSK_BE3C_Keratin818: BioMAP Diversity Plus: BE3C Assay for Keratin 818 Biomarker Activity (AID 2284282); details: primary human bronchial epithelial cells
# In short: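 BE3C: human bronchial epithelial primary cells, 24 h exposure, Keratin 8/18 ELISA; DMSO = negative control/baseline; cytotoxicity by parallel SRB stain (0.1% SRB after 10% TCA fixation, 560 nm).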
# [22] = read-out: Matrix Metallopeptidase 9 (MMP9), MMP9 (gene 4318); test: BSK_BE3C_MMP9: BioMAP Diversity Plus: BE3C Assay for Matrix Metallopeptidase 9 (MMP9) Biomarker Activity (AID 2284283); details: primary human bronchial epithelial cells
# In short: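 Human primary bronchial epithelial cells exposed 24 h to compound. MMP9 quantified by ELISA. SRB total-protein staining of parallel cultures assesses cytotoxicity. Positive-direction fit relative to DMSO.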
# [23] = read-out: Plasminogen activator inhibitor-1 (PAI1), SERPINE1 (gene 5054); test: BSK_CASM3C_PAI1: BioMAP Diversity Plus: CASM3C Assay for Plasminogen activator inhibitor-1 (PAI1) Biomarker Activity (AID 2284284); details: primary human coronary artery smooth muscle cells;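 further: PAI-1 protein level measured by ELISA 24 h after dosing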
# [24] = read-out: Monocyte Chemoattractant Protein-1 (MCP1), CCL2 (gene 6347); test: BSK_hDFCGF_MCP1: BioMAP Diversity Plus: hDFCGF Assay for Monocyte Chemoattractant Protein-1 (MCP1) Biomarker Activity (AID 2284285); details: primary human foreskin fibroblasts
# In short: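 Human foreskin fibroblasts (hDFCGF system) were exposed to compound and secreted MCP-1 was measured by ELISA after 24 hours. Activity was fitted relative to DMSO. Cytotoxicity was checked by SRB total-protein staining in parallel cultures.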
# [25] = read-out: Intercellular Adhesion Molecule 1 (ICAM1), ICAM1 (gene 3383); test: BSK_hDFCGF_ICAM1: BioMAP Diversity Plus: hDFCGF Assay for Intercellular Adhesion Molecule 1 (ICAM1) Biomarker Activity (AID 2284287); details: primary human foreskin fibroblasts
# In short: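 Primary human foreskin fibroblasts (hDFCGF system) dosed with chemical; ICAM-1 quantified by ELISA at 24 h relative to DMSO. Parallel SRB total-protein staining to assess overt cytotoxicity.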
# [26] = read-out: TIMP metallopeptidase inhibitor 2 (TIMP2), TIMP2 (gene 7077); test: BSK_hDFCGF_TIMP2: BioMAP Diversity Plus: hDFCGF Assay for TIMP metallopeptidase inhibitor 2 (TIMP2) Biomarker Activity (AID 2284289); details: primary human foreskin fibroblasts
# In short: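 Primary human foreskin fibroblasts in the hDFCGF system, dosed for 24 h; TIMP-2 level measured by ELISA, fitted in the positive direction against DMSO; cytotoxicity checked in parallel by sulforhodamine B total protein staining.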
# [27] = read-out: Thrombomodulin, THBD (gene 7056); test: BSK_LPS_Thrombomodulin: BioMAP Diversity Plus: LPS Assay for Thrombomodulin Biomarker Activity (AID 2284296); details: primary human HUVEC with PBMC
# In short: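 Human umbilical vein endothelial cells co-cultured with PBMC and stimulated with LPS; cell-surface thrombomodulin measured by ELISA 24 hours after compound. Gain or loss versus DMSO; cytotoxicity checked by SRB staining in parallel cultures.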
# CD69, CD69 (gene 969) = test: BSK_LPS_CD69: BioMAP Diversity Plus: LPS Assay for CD69 Biomarker Activity (AID 2284303); details: primary human HUVEC with PBMC
# In short: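 Human umbilical vein endothelial cells co-cultured with PBMC under LPS stimulation, chemical exposure 24 h; cell-surface CD69 measured by ELISA and fitted in the positive direction versus DMSO.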
smiles,measurement,setting,value
CCCC[N+](CCCC)(CCCC)CCCC,AC50,[1],3.01 nM (active)
same,AC50,[2],1.52 nM (active)
same,AC50,[3],9.59 µM (active)
same,AC50,[4],5.44 µM (active)
same,AC50,[5],9.27 µM (active)
same,AC50,[6],9.71 µM (active)
same,AC50,[7],5.6 µM (active)
same,outcome,[8],inactive
same,AC50,[9],6.81 µM (active)
same,AC50,[10],2.98 µM (active)
same,outcome,[11],inactive
same,outcome,[12],inactive
same,outcome,[13],inactive
same,outcome,[14],inactive
same,outcome,[15],inactive
same,outcome,[16],inactive
same,outcome,[17],inactive
same,outcome,[18],inactive
same,outcome,[19],inactive
same,outcome,[20],inactive
same,outcome,[21],inactive
same,outcome,KRT18 (gene 3875),inactive
same,outcome,[22],inactive
same,outcome,[23],inactive
same,outcome,[24],inactive
same,outcome,[25],inactive
same,outcome,[26],inactive
same,outcome,[27],inactive
same,outcome,"CD69, CD69 (gene 969)",inactive
